High-throughput results: PubChem BioAssay, National Center for Advancing Translational Sciences (NCATS)
D2 PAM-1: potentiates the human D2 dopamine receptor allosterically. AID 624464. DiscoveRx D2 beta-arrestin cells, luminescence, 90 min; 100% = 57 uM dopamine signal. potentiation, % (concentration not given with the values). 360,000 compounds, 0.23% hits. P14416; in the data active = potentiation above about 50%; inconclusive = mostly about 30% to 49%
Target sequence (P14416 whole entry, looked up): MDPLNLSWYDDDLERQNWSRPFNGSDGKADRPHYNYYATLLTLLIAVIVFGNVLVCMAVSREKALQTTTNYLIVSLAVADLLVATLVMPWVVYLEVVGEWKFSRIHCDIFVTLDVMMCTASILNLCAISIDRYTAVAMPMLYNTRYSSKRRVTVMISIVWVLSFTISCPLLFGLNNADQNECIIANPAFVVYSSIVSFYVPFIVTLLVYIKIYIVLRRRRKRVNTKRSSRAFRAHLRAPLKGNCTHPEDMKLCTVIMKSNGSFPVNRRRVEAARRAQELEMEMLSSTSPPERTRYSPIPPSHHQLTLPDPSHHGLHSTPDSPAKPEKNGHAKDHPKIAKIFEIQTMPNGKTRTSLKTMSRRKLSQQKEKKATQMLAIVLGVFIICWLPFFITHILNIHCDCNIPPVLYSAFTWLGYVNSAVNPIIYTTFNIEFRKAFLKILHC
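PathHunter beta-arrestin assay in DiscoveRx D2 cells. Compounds were added with an EC20 of dopamine (50 nM final) for 90 min at 37 deg C. Luminescence was read 1 h after detection reagent, with 57 uM dopamine as the EC100 control.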
D2 antagonist: D2 dopamine receptor (human) antagonism | inhibition, % at 10 µM | P14416 | 340,000 compounds, 2% hits | HEK293 TREx D2 cells, calcium flux, dopamine EC80; in the data active = inhibition above about 30%; inactive = below that, where a call was filed; also: 0% is about no effect
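Inhibition of EC80 dopamine-driven calcium flux, recorded kinetically, defines activity here; cells are a tetracycline-induced HEK293 T-REx line expressing force-coupled D2.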
D2 PAM-2: positive allosteric modulators of human D2 dopamine receptor. P14416. HEK293 T-REx D2, calcium flux, EC20 dopamine potentiation. potentiation, % at 10 µM. 340,000 compounds, 0.34% hits. AID 485347;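 active = potentiation over 3 SD above the plate norm, cut at about 30% in these data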; also: 0% is about no effect
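Calcium flux readout, no-wash dye, 1 read/s. Inducible HEK293 Trex D2 line, overnight 30 C. Compound alone 180 s (agonist flags), then EC20 dopamine, another 180 s to score potentiation.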
D2 ag-1: agonists of human D2 dopamine receptor; P14416; HEK293 T-REx D2 cells, calcium flux agonist mode; activation, % at 2 µM; 340,000 compounds, 0.53% hits;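 active = activation over 3 SD above normal in the single-dose calcium agonist read, cut at about 30% in these data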; also: 0% is about no effect
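Tetracycline-induced HEK293 T-REx cells with force-coupled D2 receptor, plated overnight at 30 C, loaded with no-wash calcium dye. After a 10 s baseline, compound was pin-added and calcium flux read kinetically for 180 s; calcium rises flagged agonists.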
D2 ag-2: human D2 receptor agonism in beta-arrestin assay | activation, % (no concentration beside the values) | AID 624465 | 360,000 compounds, 0.084% hits | P14416 | DiscoveRx PathHunter D2 beta-arrestin, luminescence, 90 min; 100% = 57 uM dopamine signal; in the data active = activation above about 40%; inconclusive = between about 15% and that limit
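Agonist mode: compounds alone added to overnight-plated D2 PathHunter cells for 90 min at 37 C, with 57 uM final dopamine (EC100) defining full response. Beta-arrestin recruitment detected by chemiluminescent reagent, read after 1 h at ambient temperature.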
Starred values were filed as active, the others as inactive; u = inconclusive; x = no result given. An excerpt weighted towards active compounds, which were near 2.4% of everything screened.

SMILES	D2 PAM-1	D2 antagonist	D2 PAM-2	D2 ag-1	D2 ag-2
Cc1ccc(CNC(=O)C(NS(=O)(=O)c2ccc3nc(C)sc3c2)C(C)C)cc1 (centres undefined)	-5.1	0.3	-4.0	0.0	-3.0
CC1=C(C(=O)Nc2ccc(C)cc2C)C(C(C)C)n2nc(SCc3ccccc3Cl)nc2N1 (centres undefined)	x	x	19.1	0.4	x
Cc1cc(C)c2c(n1)nn1c(NCCCN3CCOCC3)cc(C)nc21	-11.6	x	x	x	-3.0
Cc1ccc(N=c2c([N+](=O)[O-])nn(-c3ccccc3)n2O)c(C)c1	55.2*	7.4	10.1	0.8	9.8
c1csc(CNc2ncnc3sccc23)c1	-6.8	x	x	x	-1.5
COc1ccc(NC(=O)c2ccc(NC(=O)CN3CCN(c4ccccc4O)CC3)cc2)cc1	-11.7	x	x	x	1.9
O=c1oc(-c2ccc(F)cc2)nc2ccsc12	-19.2	0.1	-4.3	0.0	-2.7
c1ccc(-c2cc3nc(NCC4CC4)nc(NCC4CCCCC4)c3s2)cc1	-36.2	x	x	x	40.9*
COc1ccc(NC(=O)NC(C)c2c(-n3cccc3)sc3c2CCN(C)C3)c(OC)c1 (centres undefined)	x	x	-10.2	1.0	x
COc1ccc(CCNC(=O)c2cc(=O)c3cc(C)c(C)cc3o2)cc1OC	x	x	-2.6	-0.6	x
O=C(O)c1ccc(Cl)c(NC(=S)NC(=O)c2cccc(COc3ccccc3)c2)c1	-3.7	36.0*	12.5	-0.6	2.0
COC(=O)c1ccc([N+](=O)[O-])cc1N1C(=O)C2C3CCC(C3)C2C1=O (centres undefined)	7.2	52.7*	-0.7	-0.2	u
CCOC(=O)c1cnc2cc(C(F)(F)F)ccc2c1Nc1ccc(F)cc1F	x	x	x	0.4	x
CCOc1ccccc1N1CCN(Cc2ccc(OC)c(OC)c2)CC1	0.5	94.4*	-27.1	-2.3	-1.4
COc1ccc(Cn2c3nc4ccccc4nc3c3c(=O)n(Cc4ccco4)cnc32)cc1	x	40.2*	6.0	1.5	x
CSc1nnc2c3c4c(sc3nc(-n3nc(C)cc3C)n12)COC(C)(C)C4	1.1	48.4*	19.2	0.2	-0.2
O=C(NCC(c1ccco1)N1CCN(c2ccccc2F)CC1)C(=O)NC1CCCCC1 (centres undefined)	-2.2	9.4	8.3	1.6	6.3
Cc1cccc(N(CC(=O)NC2CCCC2)C(=O)CS(=O)CC(=O)Nc2ccc3c(c2)OCO3)c1C (centres undefined)	-7.1	-10.7	-5.0	0.5	-2.6
Clc1ccccc1OCCN1CCC(Cc2ccccc2)CC1	-14.2	63.3*	-19.9	0.1	1.1
Cc1ccccc1-c1nc(C(N)=O)c2c(n1)n(-c1ccc3c(c1)OCO3)c(=O)n2C	x	x	-0.6	0.2	x
CCN(CCCNC(=O)CN1N=C(c2ccc(OC)cc2)CCC1=O)c1cccc(C)c1	x	x	x	-0.5	x
CCN1CCc2c(sc(NC(=O)c3ccc(S(=O)(=O)N(C)c4ccccc4)cc3)c2C(=O)NC)C1	-1.8	1.4	1.1	38.1*	-7.0
Cc1csc2nc(COC(=O)c3cccc(NC(=O)COc4ccccc4Cl)c3)cc(=O)n12	x	x	-0.7	0.6	x
COc1ccc2c(c1)-c1ccccc1S(=O)(=O)N2C	-12.6	33.7*	-18.5	0.5	0.7
CCNC(=S)NC1CC2CCCC(C1)N2CCc1ccccc1 (centres undefined)	-4.5	-20.6	-14.1	-0.2	-4.4
SMILES	D2 PAM-1	D2 antagonist	D2 PAM-2	D2 ag-1	D2 ag-2
O=C1NCCCc2c1oc1ccc(O)cc21	-15.0	-16.6	-6.7	0.7	-3.5
Cc1ccc(SCC(=O)Nc2ccc(N3CCN(C)CC3)c(F)c2)c(C)c1	57.4*	3.3	-17.2	5.4	0.4
COC(=O)CC(NS(=O)(=O)c1cccs1)c1ccc2c(c1)OCO2 (centres undefined)	-6.6	14.5	2.7	-0.2	3.5
CCOC(=O)c1c(C)cccc1OCC(N)=O	-17.7	-2.5	64.2*	-0.7	-0.2
C=CCn1c(SCC(=O)Nc2ncc(Cc3ccc(Br)cc3)s2)nnc1-c1ccncc1	-8.1	16.3	32.4*	0.4	4.1
O=C(CN1CCc2ccccc21)NC(=O)NC1CCCCC1	-12.8	32.6*	-16.0	-0.5	-3.3
CCOc1ccc(C(=O)N2CCN(C(=O)c3ccco3)CC2)cc1OCC	9.3	-2.6	5.8	0.3	1.7
CN(C)S(=O)(=O)c1ccc(Cl)c(NC(=O)CN2CCC(Cc3ccccc3)CC2)c1	-25.5	42.3*	-10.3	-4.6	1.9
CN(C)CCCNc1oc(-c2ccc(Cl)cc2)nc1S(=O)(=O)c1ccccc1	-6.3	x	x	x	-5.7
COc1cccc(NC(=O)/C=C/c2ccc([N+](=O)[O-])cc2)c1	-1.3	44.6*	-19.6	-0.9	0.7
O=c1c(N2CCCCC2)csc2ccc(F)cc12	x	x	5.8	0.3	x
COc1ccc(-c2csc3ncnc(Nc4ccc(OC)c(OC)c4)c23)cc1	x	x	4.9	0.2	x
CC(=O)c1cccc(NC(=O)N[C@@H](CC(C)C)C(=O)O)c1	-12.3	33.4*	6.1	0.9	-1.6
Cc1cccnc1NC(=O)CSc1nnc(Cc2ccccc2)o1	-4.9	44.4*	-3.6	0.2	-0.9
c1ccc(-c2ccccc2OCCN2CCCC2)cc1	-25.3	81.9*	-21.8	0.3	4.9
CSc1nsc(SCC(=O)Nc2ccc(C(N)=O)cc2)n1	2.3	37.4*	x	-3.1	-1.0
CCN(CC(=O)Nc1c(F)cccc1F)C(=O)Cc1sc(C)nc1-c1ccc(F)cc1	11.4	-2.6	17.4	-0.5	-3.4
Cc1ccc(NC(=O)CN2C(=O)CC(c3ccco3)Sc3ccccc32)cc1Cl (centres undefined)	x	x	1.2	-0.2	x
COc1ccc(CNC(=O)Cn2ncc3c(=O)oc4ccc(C)cc4c32)c(OC)c1	x	x	7.1	-1.2	x
O=C(N/N=C/c1cc(Cl)ccc1O)c1ccc(Br)cc1	-19.9	34.1*	-26.2	0.7	0.9
COC(=O)c1ccccc1NC(=O)N1CCN(C/C=C/c2ccccc2)CC1	-10.5	35.2*	-6.9	0.1	2.2
CCc1ccc2nc(N(CCCN(C)C)C(=O)c3ccc(S(=O)(=O)N4CCCc5ccccc54)cc3)sc2c1	-11.2	2.8	10.7	2.2	-7.1
O=C(NC1CCCCCCC1)c1cccnc1	-15.8	-1.4	-1.7	-0.4	-3.5
COc1ccc(C(=O)C2CCCN(Cc3cccn3-c3ccccn3)C2)cc1F (centres undefined)	-2.8	x	20.1	x	-2.8
COc1cc2[nH]c(=O)n(CCCC(=O)N3CC=C(c4ccccc4)CC3)c(=O)c2cc1OC	-1.3	2.9	3.7	0.7	-2.7
O=C(Nc1ccn(CCCN2CCN(c3ncccn3)CC2)c(=O)n1)OCc1ccccc1	x	x	x	x	5.8
